CIT2 TOR yeast – modulators of TOR pathway CIT2-GFP in S. cerevisiae; GFP response vs DMSO, % at 10 µM; 0.065% of 320,000 active; S. cerevisiae CIT2-GFP strain, flow cytometry, 3 h; 100 means same as DMSO wells;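 active = GFP response relative to DMSO above a set limit, near the screen mean plus 3 SD, cut at about 150% in these data; inconclusive = Fewer than 70 cells measured for a yeast strain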;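 note: ratio of well median GFP fluorescence to mean of DMSO wells on the plate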
RPL19A-GFP yeast – yeast TOR pathway RPL19A-GFP modulation. S. cerevisiae RPL19A-GFP strain, flow cytometry, 3 h; hits give low values. percent response vs DMSO, % at 10 µM. 0.3% of 330,000 active;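 active = percent response vs DMSO below 50%; inconclusive = fewer than 70 events counted for the yeast strain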;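 note: median channel GFP fluorescence of the barcoded RPL19A-GFP strain; ratio of sample median GFP to plate DMSO average so 100% = DMSO; lower means less RPL19A-GFP as with rapamycin TOR inhibition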
LAP4-GFP MLPCN – modulators of TOR pathway LAP4-GFP in S. cerevisiae; AID 2023; 0.34% of 320,000 active; S. cerevisiae LAP4-GFP multiplex, flow cytometry GFP, 3 h; median GFP as percent of DMSO wells; GFP response vs DMSO, % at 10 µM;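 active = GFP response vs DMSO above a set limit, about the screen mean plus 3 SD, cut at about 150% in these data; inconclusive = under 70 cell events counted for the yeast strain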
MEP2-GFP yeast – yeast TOR pathway MEP2-GFP modulation; 0.51% of 330,000 active; S. cerevisiae MEP2-GFP strain, flow cytometry GFP, 3 h; 100% = DMSO control level; GFP response vs DMSO, % at 10 µM;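 active = GFP response versus DMSO above a set limit, roughly screen mean plus 3 SD, cut at about 180% in these data; inconclusive = fewer than 70 cells counted for a yeast strain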;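 note: median GFP fluorescence of the barcode-gated MEP2-GFP cells per well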
Myeloid diff MLP – compounds promoting myeloid differentiation. calls only at 10 µM. ER-HoxA9 myeloid progenitors, lysozyme-GFP differentiation, flow cytometry. AID 624256. 1% of 360,000 active;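 active = normalized GFP-positive differentiation at or above the plate's own cutoff, the solvent-only control mean plus 3 SD; inconclusive = no clear call, values can overlap the other calls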;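 note: cells exposed to compound for four days before flow analysis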
AGP1 TOR yeast – alters AGP1-GFP fluorescence in TOR pathway yeast screen; S. cerevisiae AGP1-GFP multiplex flow cytometry, 3 h; GFP as percent of DMSO wells; GFP response vs DMSO, % at 10 µM; 0.02% of 320,000 active;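 active = GFP response relative to DMSO above a set limit, near screen average plus 3 SD, cut at about 150% in these data; inconclusive = fewer than 70 cells counted for the yeast strain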;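 note: median GFP channel fluorescence of the gated AGP1 strain per well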
The depositor's hits bear a star; i = inactive; ? = inconclusive; . = no result shown; + = active, no number; [ ] = dose if it differs, or a comment. Most compounds without a hit are left out; they make up all but 1.8% or so of the library.

SMILES	CIT2 TOR yeast	RPL19A-GFP yeast	LAP4-GFP MLPCN	MEP2-GFP yeast	Myeloid diff MLP	AGP1 TOR yeast
Cc1cccc2cc3c(nc12)SC(=NCC1CCCO1)N(Cc1ccco1)C3 (configuration not stated)	89	100	110	112	i	99
CC(C)(C)c1ccc(CNC(=O)c2ccc3c(c2)NC(=O)CO3)cc1	112	102	98	108	+	105
COc1ccc(C2=CSC3=NNC4(CCCCC4)NN23)cc1	92	102	86	99	i	92
N#CC1=C(N)NC(SCc2ccc(Cl)cc2)=C(C#N)C12CCCCC2	109	113	113	117	i	115
CCN(CC(=O)Nc1c(C(=O)OC)[nH]c2ccc(Cl)cc12)c1ccc2c(c1)OCO2	107	110	126	123	+	114
COc1cc(CNc2ccc(N3CCCC3)cc2)ccc1OCc1ccccc1	93	96	93	95	+	95
COc1ccc(C(=O)/C(=C/O)N=Nc2ccc(F)cc2)cc1	77	94	172*	99	i	96
CN1/C(=C\C(=O)C(F)F)C(C)(C)c2ccccc21	96	108	95	104	i	98
CCOC(=O)c1ccc(NC(=O)c2ncn3c2C(=O)N[C@H](C)C3)cc1	.	.	.	.	+	.
COc1ccccc1CNCC(O)(c1ccc(Cl)cc1)c1ccc(Cl)cc1	96	105	111	113	+	108
CCOCC(=O)Nc1nnc(SCCOC)s1	?	15*[may fluoresce violet]	107	294*[may fluoresce violet]	i	?
CC(=O)/C=C1/C(=O)Nc2ccccc21	85	89	121	80	i	95
Cc1cc(C)nc(NC(=O)/C=C/c2ccccc2Cl)c1	91	96	89	93	i	87
COc1ccc(Cn2nnnc2CN2CCc3ccccc3C2)cc1	93	97	103	101	i	100
O=C(O)Cc1ccc2c(c1)N(S(=O)(=O)c1cccs1)CC(C(=O)O)O2 (configuration not stated)	161*[may fluoresce green]	94	106	109	i	120
Cc1nc(C(=O)NCc2ccccc2)sc1C1(C)CC(c2cccc([N+](=O)[O-])c2)=NO1 (configuration not stated)	102	95	97	101	i	96
Cc1cc(C)n(Cc2cccc(C(=O)N/N=C/c3ccncc3)c2)n1	98	101	100	99	i	101
CN1\C(=C/C=C/C=C/C=[N+](C)C)C(C)(C)c2ccccc21	.	.	.	.	+	.
COC(=O)Cc1n[nH]c(=O)c2ccccc12	?	61	76	299*[may fluoresce violet]	i	?
Cc1cccc(-c2noc(CN(C)C(=O)c3ccco3)n2)c1	?	67	87	514*[may fluoresce violet]	i	13
CNc1ccc2c3c(cccc13)C(=O)N(C)C2=O	101	105	99	108	+	90
CS(=O)(=O)N1CCN(c2nnc(-c3ccccc3)c3ccccc23)CC1	?	57	89	230*[may fluoresce violet]	i	?
CCCn1c(=N)n(CC(=O)C(C)(C)C)c2ccccc21	112	94	92	94	i	101
O=C(c1ccc(N2CN(C(=O)c3ccco3)c3nc4ccccc4nc32)cc1)N1CCOCC1	95	96	96	97	+	98
Cc1cc(C)n(CC(O)Cn2c(C)c(C)c3ccccc32)n1 (configuration not stated)	104	98	96	94	+	103
SMILES	CIT2 TOR yeast	RPL19A-GFP yeast	LAP4-GFP MLPCN	MEP2-GFP yeast	Myeloid diff MLP	AGP1 TOR yeast
N=c1c(C(=O)NCC2CCCO2)cc2c(=O)n3ccccc3nc2n1Cc1ccccc1Cl (configuration not stated)	?	38*[may fluoresce violet]	46	258*[may fluoresce violet]	.	?
O=c1oc(-c2ccccc2)nc2sc3c(c12)CCCC3	?	18*[may fluoresce violet]	?	?	i	?
CCOc1ccc(-c2nnc(-c3ccccc3)o2)cc1	?	30*[may fluoresce violet]	94	394*[may fluoresce violet]	.	.
COc1ccc(N(CCN2C(=O)c3ccccc3C2=O)C(=O)c2cccc([N+](=O)[O-])c2)cc1	104	105	92	101	i	100
COc1ccc(OC)c(C2=Nn3c(nnc3C3CCCCC3)SC2)c1	103	99	98	101	i	98
O=C(C1CCCN(S(=O)(=O)c2cccc3nonc23)C1)N1CCN(c2ccccc2Cl)CC1 (configuration not stated)	85	95	103	98	i	95
Cc1ccc(NC(=O)CSC2=C(C#N)C(c3ccco3)CC(=O)N2)cc1 (configuration not stated)	?	98	98	183*[may fluoresce violet]	i	100
COc1ccc2cc3cc(C(=O)N4CCCCCC4)oc3nc2c1	96	95	105	97	i	90
Cc1ccccc1-c1nc(-c2ccc(NC(=O)c3ccc4c(c3)OCO4)cc2)no1	89	97	96	103	+	100
CCOC(=O)C1CCN(C2CCN(C(=O)c3oc4c(C)c(C)ccc4c3C)CC2)CC1	96	97	90	93	i	95
N#Cc1c(-c2ccc(F)cc2)cc(-c2cccs2)nc1SCC(=O)O	99	97	106	103	i	97
CCn1c(SCC(=O)c2c[nH]c3ccccc23)nnc1-c1cccs1	116	95	100	110	+	108
COC(=O)[C@]12CCCCC=C1N(Cc1ccc3c(c1)OCO3)C(=O)[C@H](CC(=O)NCc1ccc(C)o1)C2	.	.	.	.	i	.
O=C(CSc1nc2ccccc2n1CC(=O)N1CCOCC1)N1CCCC1	92	96	99	95	i	96
O=C(NCCO)Nc1ccc2nc(-c3ccco3)c(-c3ccco3)nc2c1	?	13*[may fluoresce violet]	?	?	.	?
O=C1OC[C@H](Cc2ccc3c(c2)OCO3)/C1=C\c1ccc2c(c1)OCO2	?	14*[may fluoresce violet]	104	339*[may fluoresce violet]	i	?
COCC(=O)Nc1ccc2c(c1)OCC(=O)N2Cc1ccccc1F	91	89	87	84	i	91

Compound activity deposited in PubChem by NMMLSC.
